This is an account of results in PubChem BioAssay.

Test [1] has as its system Plasmodium falciparum Sir2 (PF13_0152, Sir2A). The test is described as follows: Plasmodium falciparum Sir2A binding compounds – biochemical, small-molecule microarray, 635 nm fluorescence, primary screen (AID 1098).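 Note: score merges spot fluorescence intensity with its signal-to-noise ratio.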 The conditions noted are these: fluorescence 635 nm, higher = more signal.
Test [2] in a line: probe aDKK1 binding to arrayed compounds – biochemical, biotinylated probe, 635/667 nm fluorescence, primary screen (AID 1099).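 Note: score merges 667nm spot fluorescence with signal to noise across triplicate slides.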 The conditions noted are these: small-molecule microarray, higher = more signal.
Test [3] is described as follows: probe aCHRDL2 binding to arrayed compounds – biochemical, biotinylated probe, 635/667 nm fluorescence, primary screen (AID 1100). The conditions noted are these: small-molecule microarray, higher = more signal.
A short description of test [4]: change in splice reporter luminescence, either direction, cell-based, HEK293, spliceosome inhibition project, primary screen (AID 1101).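 Note: HEK293 cells carrying a splicing-competent luciferase reporter gene; test concentration not given here.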 The conditions noted are these: HEK293 splicing luciferase reporter, 24 h, higher = more signal, called active from +8 up or from −8 down. (Reporter assays use an easily measured gene product as a stand-in for the process of interest.)

Test [5] concerns the target Fibroblast growth factor 10 (Homo sapiens) (UniProt O15520). The test is described as follows: compounds binding fibroblast growth factor 10 – biochemical, small-molecule microarray, 635 nm fluorescence, primary screen (AID 1102). The conditions noted are these: FGF10 binding, fluorescence 635 nm, higher = more signal.
Test [6] deals with glycogen synthase kinase-3 (GSK3A per assay name; protocol says GSK3B). The test is described as follows: compounds binding glycogen synthase kinase-3 – biochemical, small-molecule microarray, 635 nm fluorescence, GSK3A, primary screen (AID 1103). Note: the record names both GSK3A and GSK3B. The conditions noted are these: fluorescence 635 nm, higher = more signal.
The target in test [7] is Epidermal growth factor receptor (Homo sapiens) (UniProt P00533). Description: compounds binding epidermal growth factor receptor – biochemical, small-molecule microarray, 635 nm fluorescence, primary screen (AID 1104).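 Note: score merges 667 nm emission intensity with spot signal to noise over triplicate slides.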 The conditions noted are these: EGFR binding, higher = more signal.
In test [8] the target is Follistatin-related protein 3 (Homo sapiens) (UniProt O95633). The test is described as follows: compounds binding follistatin-related protein 3 – biochemical, small-molecule microarray, 635 nm fluorescence, primary screen (AID 1105).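 Note: score merges emission near 667 nm and signal to noise per printed spot across three slides.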 The conditions noted are these: FSTL3 binding, higher = more signal.
The target of test [9] is Dickkopf-related protein 1 (Homo sapiens) (UniProt O94907). The test is described as follows: small molecules binding DKK1 protein – biochemical, small-molecule microarray, 635 nm fluorescence scan, primary screen (AID 1106).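 Note: score merges emission near 667 nm with signal to noise over three replicate slides.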 The conditions noted are these: higher = more signal.
Test [10] concerns Inhibin beta A chain (activin A). The test is described as follows: small molecules binding activin A – biochemical, small-molecule microarray, 635 nm fluorescence scan, primary screen (AID 1107).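 Note: mouse activin A protein probed at 4.33 µg/mL on printed slides; score merges bound-protein fluorescence near 667 nm with spot signal-to-noise.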 The conditions noted are these: INHBA, higher = more signal.
The test system of test [11] is Human papillomavirus type 1a protein E7 (residues 44-93). Description: small molecules binding HPV E7 44-93 – biochemical, small-molecule microarray, residues 44-93, 635 nm fluorescence, primary screen (AID 1108).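 Note: E7 fragment applied at 1 µg/mL in TBST for 1 h at 4 C; score combines spot fluorescence with its signal to noise ratio.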 The conditions noted are these: fluorescence 635 nm, higher = more signal.
The nature of test [12]: hepatitis C replication reporter changes, two-sided – Huh7 cells, luciferase reporter, HCV replication inhibitor project, primary screen (AID 1109).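 Note: huh7 hepatoma cells harbouring a luciferase neomycin HCV replicon reporter; luciferase luminescence as measure of HCV replicon replication; test concentration not given here.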 The conditions noted are these: Huh7 HCV replicon luciferase reporter, 48 h; higher = more signal.
For test [13], the target named is Left-right determination factor 2 (Homo sapiens) (UniProt O00292). The test is described as follows: small molecules binding LEFTY2 protein – biochemical, small-molecule microarray, 635 nm fluorescence scan, primary screen (AID 1110). The conditions noted are these: higher = more signal.
Test [14] addresses Calmodulin-1 (Homo sapiens) (UniProt P0DP23). Description: small molecules binding calmodulin-1 with EGTA – biochemical, small-molecule microarray, Cy5-labelled CALM1, profiling panel (AID 1111).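 Note: labelled calmodulin applied in Tris saline Tween buffer holding calcium plus EGTA and DTT.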 The conditions noted are these: Cy5-CALM1 binding fluorescence, higher = more signal.
Test [15] shares this target. Description: small molecules binding Ca-loaded calmodulin-1 – biochemical, small-molecule microarray, Cy5-labelled CALM1, plus calcium, artefact control for SMM control-protein annotation, profiling panel (AID 1112).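 Note: score merges spot fluorescence with signal to noise from triplicate slides.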 The conditions noted are these: Cy5-CALM1 binding fluorescence, higher = more signal.
Test [16] in a line: probe aWnt5a binding to arrayed compounds – biochemical, biotinylated probe, 635/667 nm fluorescence, primary screen (AID 1113).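 Note: score merges 667 nm fluorescence intensity with signal-to-noise per printed feature.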 The conditions noted are these: small-molecule microarray, higher = more signal.
A short description of test [17]: probe aShh binding to arrayed compounds – biochemical, biotinylated probe, 635/667 nm fluorescence, primary screen (AID 1114).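 Note: probe is biotin-labelled aShh protein from a stem cell growth factor screen; measures binding of labelled protein to compounds printed on the slide; score merges feature fluorescence at 667 nm with signal-to-noise.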 The conditions noted are these: small-molecule microarray, higher = more signal.
Test [18] can be described thus: probe aNog binding to arrayed compounds – biochemical, biotinylated probe, 635/667 nm fluorescence, primary screen (AID 1115).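 Note: probe is biotinylated aNog protein used at 0.15 µg/mL for 1 h at 4 C; z-score combines 667 nm fluorescence of each spot with its signal to noise.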 The conditions noted are these: small-molecule microarray, higher = more signal.
Test [19] deals with Torsin-1A-interacting protein 1 (Homo sapiens) (UniProt Q5JTV8). The test is described as follows: compound microarray binding of lysate hLAP1 – cell lysate, small-molecule microarray, COS7 lysate, 635/667 nm fluorescence, primary screen (AID 1116). The conditions noted are these: 635 nm fluorescence, higher = more signal.
For test [20], the target named is Alpha-bungarotoxin (Bungarus multicinctus) (UniProt P60615). Description: compounds binding labelled alpha-BTX control protein – biochemical, small-molecule microarray, Alexa647 label, 635/667 nm fluorescence, artefact control for SMM control protein annotation, profiling panel (AID 1117). The conditions noted are these: alpha-BTX-A647 binding fluorescence, higher = more signal.

The structures appear in SMILES notation. Active and inactive are the calls of the source.

Sequence of Alpha-bungarotoxin (Bungarus multicinctus) (P60615 whole entry, looked up): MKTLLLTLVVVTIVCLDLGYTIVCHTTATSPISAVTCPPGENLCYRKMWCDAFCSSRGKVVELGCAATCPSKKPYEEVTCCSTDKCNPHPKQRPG
Sequence of Torsin-1A-interacting protein 1 (Homo sapiens) (Q5JTV8 whole entry, looked up): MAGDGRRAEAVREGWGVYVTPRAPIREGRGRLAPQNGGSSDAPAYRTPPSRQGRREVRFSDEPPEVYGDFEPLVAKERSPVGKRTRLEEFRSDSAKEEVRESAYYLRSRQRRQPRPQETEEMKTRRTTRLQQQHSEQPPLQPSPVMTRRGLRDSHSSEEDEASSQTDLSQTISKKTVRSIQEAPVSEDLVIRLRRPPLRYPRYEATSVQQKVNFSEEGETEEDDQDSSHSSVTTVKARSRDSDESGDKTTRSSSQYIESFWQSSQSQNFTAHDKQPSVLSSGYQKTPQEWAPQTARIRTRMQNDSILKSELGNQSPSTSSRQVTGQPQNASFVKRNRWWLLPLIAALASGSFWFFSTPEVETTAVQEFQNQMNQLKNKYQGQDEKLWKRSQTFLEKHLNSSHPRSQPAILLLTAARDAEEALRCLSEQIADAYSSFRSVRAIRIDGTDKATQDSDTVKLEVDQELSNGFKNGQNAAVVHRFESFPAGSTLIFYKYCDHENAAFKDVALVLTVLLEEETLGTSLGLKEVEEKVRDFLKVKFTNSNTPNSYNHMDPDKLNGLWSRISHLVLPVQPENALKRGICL
Sequence of Epidermal growth factor receptor (Homo sapiens) (P00533 whole entry, looked up): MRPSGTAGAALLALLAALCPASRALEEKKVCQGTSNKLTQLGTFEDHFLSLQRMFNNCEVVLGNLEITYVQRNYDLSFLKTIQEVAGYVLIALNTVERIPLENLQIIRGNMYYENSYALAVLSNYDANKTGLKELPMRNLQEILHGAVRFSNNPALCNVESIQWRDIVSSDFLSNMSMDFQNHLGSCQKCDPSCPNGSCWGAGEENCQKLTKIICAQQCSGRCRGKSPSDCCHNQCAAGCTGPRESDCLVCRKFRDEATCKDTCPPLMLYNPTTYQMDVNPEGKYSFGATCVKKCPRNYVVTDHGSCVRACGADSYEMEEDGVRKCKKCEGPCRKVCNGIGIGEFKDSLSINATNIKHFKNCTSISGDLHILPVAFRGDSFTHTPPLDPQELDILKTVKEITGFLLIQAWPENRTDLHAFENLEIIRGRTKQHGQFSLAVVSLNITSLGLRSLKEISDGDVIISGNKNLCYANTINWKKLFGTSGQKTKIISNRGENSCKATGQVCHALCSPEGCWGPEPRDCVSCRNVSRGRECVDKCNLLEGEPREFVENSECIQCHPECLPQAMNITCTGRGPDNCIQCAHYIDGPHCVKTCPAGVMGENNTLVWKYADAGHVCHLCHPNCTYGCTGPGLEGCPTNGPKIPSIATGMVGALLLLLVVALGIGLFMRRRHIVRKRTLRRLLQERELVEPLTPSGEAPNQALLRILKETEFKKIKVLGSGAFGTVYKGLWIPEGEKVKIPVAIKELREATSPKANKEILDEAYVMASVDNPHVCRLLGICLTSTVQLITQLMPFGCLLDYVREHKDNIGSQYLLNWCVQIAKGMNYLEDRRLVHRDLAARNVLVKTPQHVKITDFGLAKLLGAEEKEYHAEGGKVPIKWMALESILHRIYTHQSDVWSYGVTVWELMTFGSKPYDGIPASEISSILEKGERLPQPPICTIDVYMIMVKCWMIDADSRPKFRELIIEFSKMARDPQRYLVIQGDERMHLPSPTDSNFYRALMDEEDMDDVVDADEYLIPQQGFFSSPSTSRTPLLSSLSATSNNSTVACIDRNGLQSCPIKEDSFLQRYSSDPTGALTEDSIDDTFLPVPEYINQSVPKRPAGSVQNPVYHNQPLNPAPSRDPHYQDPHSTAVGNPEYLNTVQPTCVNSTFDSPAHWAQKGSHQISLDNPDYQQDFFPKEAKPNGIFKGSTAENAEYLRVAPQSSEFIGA
Sequence of Fibroblast growth factor 10 (Homo sapiens) (O15520 whole entry, looked up): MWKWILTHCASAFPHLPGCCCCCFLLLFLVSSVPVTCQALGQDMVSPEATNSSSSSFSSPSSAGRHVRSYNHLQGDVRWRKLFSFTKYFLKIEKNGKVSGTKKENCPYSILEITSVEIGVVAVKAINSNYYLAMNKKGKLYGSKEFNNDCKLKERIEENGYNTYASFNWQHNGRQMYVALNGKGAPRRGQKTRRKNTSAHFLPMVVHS
Sequence of Left-right determination factor 2 (Homo sapiens) (O00292 whole entry, looked up): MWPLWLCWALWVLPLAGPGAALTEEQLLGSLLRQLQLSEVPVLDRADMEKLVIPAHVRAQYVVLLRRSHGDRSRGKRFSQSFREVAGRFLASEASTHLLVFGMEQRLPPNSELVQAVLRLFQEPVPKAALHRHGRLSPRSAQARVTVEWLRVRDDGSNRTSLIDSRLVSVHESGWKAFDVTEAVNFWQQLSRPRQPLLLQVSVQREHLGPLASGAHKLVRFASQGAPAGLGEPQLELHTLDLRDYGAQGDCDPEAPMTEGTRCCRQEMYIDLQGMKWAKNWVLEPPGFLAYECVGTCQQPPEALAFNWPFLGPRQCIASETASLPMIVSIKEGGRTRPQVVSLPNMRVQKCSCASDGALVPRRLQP
Sequence of Dickkopf-related protein 1 (Homo sapiens) (O94907 whole entry, looked up): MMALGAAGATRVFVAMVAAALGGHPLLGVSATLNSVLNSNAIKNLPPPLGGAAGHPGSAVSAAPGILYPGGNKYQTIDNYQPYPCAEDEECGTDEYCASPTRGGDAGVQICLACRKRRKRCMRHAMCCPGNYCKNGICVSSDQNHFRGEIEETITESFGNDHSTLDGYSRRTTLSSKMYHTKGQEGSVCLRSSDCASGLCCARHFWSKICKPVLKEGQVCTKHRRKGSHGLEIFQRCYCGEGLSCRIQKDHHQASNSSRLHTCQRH
Sequence of Follistatin-related protein 3 (Homo sapiens) (O95633 whole entry, looked up): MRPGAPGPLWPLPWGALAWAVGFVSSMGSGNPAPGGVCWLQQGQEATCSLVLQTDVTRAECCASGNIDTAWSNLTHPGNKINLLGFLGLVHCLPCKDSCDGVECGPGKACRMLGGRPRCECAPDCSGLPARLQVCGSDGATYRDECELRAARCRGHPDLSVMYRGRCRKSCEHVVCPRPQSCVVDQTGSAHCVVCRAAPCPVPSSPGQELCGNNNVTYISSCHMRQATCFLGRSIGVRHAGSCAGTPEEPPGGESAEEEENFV

As for `COc1ccc([Si](C)(C)[C@H]2[C@H](CCn3cc([C@H](O)c4ccccc4)nn3)O[C@@]3(C(=O)N(Cc4ccc(N5CCC5=O)cc4)c4ccccc43)[C@@H]2C)cc1`, the composite z-score in [1] is 0.995; in [2], -0.185; in test [3], -0.403; in test [5] it was 0.865; in test [6] it was 0.365; in [7], 0.631. In addition, the composite z-score in [8] is 0.855; in [9], 0.527; in [10], 0.862; in test [11], 0.73; in test [13] it was 0.656; in test [14], -0.468. The composite z-score in [15] was -0.217; in test [16] it was -0.16; in test [17] it was -0.138; in test [18], -0.103; in [19], 0.273; in test [20] it was 0.54. The z-score was 0.0121 (inactive) in test [4] and -0.917 in test [12].

`CC(C)(C)N1CC=CC23O[C@@H]4C=CCOC(=O)[C@@H]4[C@H]2C(=O)N(CCCO)[C@@H]3C1=O` (stereo not given in full): the composite z-score in test [1] was 1.43; in [2], -0.451; in test [3] it was 0.726; in [5], -1.3; in test [6] it was -1.13; in test [7], -1.66. Further, the composite z-score was -1.69 in test [8]; -1.26 in test [9]; 0.301 in test [10]; -0.62 in test [11]; -2.12 in [13]; -1.03 in [14]. Further, the composite z-score in test [15] was 0.392; in test [16] it was -0.232; in test [17], -0.297; in test [18] it was -0.425; in test [19], 0.412; in [20] it was -2.03. The results for the z-score in test [4] and in [12] were -1.28 (inactive) and 0.104, respectively.

Take `O=C1NC(=O)C2C1C=CC(C(O)c1ccc(Br)cc1)N2Nc1ccccn1` (stereo not given): the composite z-score in test [1] was found to be 0.246; in test [2], 0.71; in test [3], 0.662; in test [5], 0.557; in test [6], 0.389; in test [7] it was 0.12. For the same compound, the composite z-score in test [8] was 0.28; in [9], 1.27; in test [10], 1.37; in test [11] it was -0.444; in test [13], 0.727; in test [14] it was -0.156. In addition, the composite z-score in test [15] was -0.435; in [16], 0.149; in test [17], 0.254; in [18], 0.356; in test [19], 0.531; in [20], 0.22. Besides, the z-score in test [4] was -0.141 (inactive); in test [12], 0.233.

Consider `COc1ccc([Si](C)(C)[C@H]2[C@H](CCn3cc(CCO)nn3)O[C@@]3(C(=O)N(Cc4ccc(N5C(=O)c6cccc7cccc5c67)cc4)c4ccccc43)[C@@H]2C)cc1`, for which the composite z-score is 0.96 in test [1]; -0.145 in test [2]; -0.564 in test [3]; 0.916 in [5]; 0.682 in test [6]; 0.567 in [7]. For the same compound, the composite z-score in test [8] stood at 1.3; in test [9], 0.652; in [10] it was 0.281; in test [11], 1.4; in test [13], 0.691; in test [14], 0.778. The composite z-score in test [15] was 0.487; in test [16] it was -0.117; in test [17] it was 0.0121; in [18], 0.298; in [19], 0.537; in test [20], 1.08. Also, the z-score was -2.8 (inactive) in test [4] and -5.13 in test [12].

Regarding `CCOC(=O)C1=CC[C@@H](c2ccccc2)N(S(=O)(=O)c2ccc(C)cc2)C1`, the composite z-score in [1] was 0.243; in test [2], 0.617; in test [3], 0.931; in test [5] it was -0.0077; in test [6], 0.121; in test [7], 0.0223. Moreover, the composite z-score was 0.36 in [8]; 0.107 in test [9]; 1.29 in test [10]; 0.493 in test [11]; -0.0161 in [13]; -0.11 in test [14]. Also, the composite z-score in test [15] was -0.374; in test [16], -0.0459; in test [17], 0.485; in [18], 0.005; in test [19], 0.127; in [20] it was 0.329. The results for the z-score in [4] and in test [12] were 0.259 (inactive) and -2.23, respectively.

Consider `CCCCC(CC)C(O)C1C=CC2C(=O)N(c3ccccc3)C(=O)C2N1Nc1ccc([N+](=O)[O-])cc1` (stereo not given), for which the composite z-score was determined as 1.31 in [1]; 0.68 in [2]; 0.457 in test [3]; 1.01 in test [5]; 1.34 in [6]; 0.444 in test [7]. Also, the composite z-score turned out to be 1.34 in test [8]; 0.155 in test [9]; 0.532 in test [10]; 1.37 in test [11]; 0.362 in [13]; 1.68 in [14]. For the same compound, the composite z-score was -0.371 in test [15]; -0.0519 in test [16]; -0.258 in test [17]; -0.623 in [18]; 0.513 in [19]; 1.27 in [20]. Besides, the z-score in test [4] was 0.63 (inactive); in test [12] it was -0.127.

With `COC(=O)[C@]1(CCS(=O)(=O)c2ccccc2)N=C(c2ccc(OCCCO)cc2)O[C@@H]1c1ccccc1CN=[N+]=[N-]`, the composite z-score is 1.24 in test [1]; 0.366 in test [2]; 0.763 in [3]; 0.63 in test [5]; 1.28 in [6]; 0.231 in test [7]. Further, the composite z-score amounted to 0.702 in test [8]; 0.0636 in test [9]; 0.681 in test [10]; 1.41 in test [11]; 0.0011 in test [13]; 0.631 in test [14]. Besides, the composite z-score is -0.48 in test [15]; 0.0785 in test [16]; -0.0035 in test [17]; 1.02 in test [18]; 0.879 in [19]; 0.969 in test [20]. The z-score is 1.08 (inactive) in test [4] and -2.98 in [12].

For the compound `C=CCNC(=O)[C@@H]1[C@H]2C(=O)O[C@H](c3ccccc3)[C@H](c3ccccc3)N2[C@H](c2ccc(OCCO)cc2)[C@@]12C(=O)N(C(=O)OCCOC)c1ccc(C#CC3=CCCCC3)cc12`, the composite z-score in [1] is 1.11; in test [2], 0.331; in test [3] it was -0.112; in [5] it was 0.957; in test [6], 1.28; in test [7] it was 0.552. The composite z-score in [8] was determined as 1.06; in test [9], 0.44; in [10], 0.726; in [11], 1.34; in test [13] it was 0.509; in test [14] it was 1.66. Besides, the composite z-score in [15] was 0.283; in test [16] it was -0.0051; in test [17], 0.13; in [18], -0.375; in test [19], 0.642; in test [20], 0.84. Further, the z-score in test [4] is -0.57 (inactive); in test [12] it was -1.68.
